Screening results from PubChem BioAssay.
TLR4-MyD88 inh: inhibitors of human TLR4-MyD88 binding; AID 811; inhibition, % at 10 µM; 16,000 compounds, 0.06% hits; Cell-based TLR4-MyD88 binding inhibition assay; O00206; in the data active means inhibition above about 45%
PME-1 Maybridge: Maybridge compound blocking human PME-1; inhibition, % at 9 µM; recombinant PME-1, FP-Rh probe fluorescence polarization; 16,000 compounds, 0.5% hits; AID 2291; Q9Y570; in the data active means inhibition above about 30%
rat GALR2 agon: agonists of rat galanin receptor 2 (GALR2). O08726. cell-based GALR2 agonist screen. activation, % at 10 µM. 16,000 compounds, 0.5% hits; in the data active means activation above about 15%
S1P1 agonist: S1P1 (human) receptor agonism; S1P1 agonist cell-based reporter assay; activation, % at 4.5 µM; 16,000 compounds, 1.5% hits; in the data active means activation above about 80%
KOR antag MB: antagonists of human kappa opioid receptor OPRK1, Maybridge library; P41145; OPRK1 cells, antagonist mode, fluorescence readout; inhibition, % at 9 µM; 16,000 compounds, 0.4% hits; in the data active means inhibition above about 50%
The depositor's hits bear a star. Compounds with a hit are over-represented: about 2.8% of the library has one in this group of screens.

SMILES | TLR4-MyD88 inh | PME-1 Maybridge | rat GALR2 agon | S1P1 agonist | KOR antag MB
O=[N+]([O-])/C=C/c1ccc(OCc2ccccc2)cc1 | -6.5 | -6.8 | -9.0 | 22.3 | 62.2*
Nc1c([N+](=O)[O-])cncc1[N+](=O)[O-] | 6.3 | -6.7 | -3.8 | 111.5* | 19.9
Cc1c([N+](=O)[O-])cc2c(c1[N+](=O)[O-])C(C)(C)CC2(C)C | 2.5 | -0.5 | -11.0 | 101.9* | 7.5
CC1CN(CCC(=O)Nc2ccc(Cl)cc2C(=O)c2ccccc2)CC(C)O1 (centres undefined) | -1.5 | -3.2 | -6.5 | -0.6 | -2.1
COc1cc2c(cc1OC)[C@@H]1C(=O)c3ccc4c(c3O[C@@H]1CO2)C[C@H](C(C)C)O4 | -11.4 | 4.7 | -10.6 | 110.1* | -3.2
CN(C)Cc1c[nH]c2ccc(OCc3ccccc3)cc12 | -8.9 | 8.2 | -4.9 | 1.7 | 24.1
O=C1C(Cl)=C(Cl)C(=O)c2ccccc21 | -6.8 | 44.7* | -17.6 | 71.7 | 26.2
CC12C=CC(=O)C=C1CCC1C2CCC2(C)C(=O)CCC12 (centres undefined) | 11.9 | -4.9 | -2.4 | 2.0 | 19.0
O=C1CC(C(=O)c2ccccc2)CO1 (centres undefined) | -2.7 | 1.9 | -7.3 | -3.6 | -0.8
O=C1NC(=O)C(=Cc2ccc(O)cc2)C(=O)N1 | 0.2 | -1.3 | -7.7 | -4.3 | 13.7
